The target of assay [1] is T1, Aspartate--tRNA(Asp/Asn) ligase (Mycobacterium tuberculosis (strain ATCC 25618 / H37Rv)) (UniProt P9WFW3). Further: in the data most compounds retested in dose-response had high values.
T1 sequence (whole entry): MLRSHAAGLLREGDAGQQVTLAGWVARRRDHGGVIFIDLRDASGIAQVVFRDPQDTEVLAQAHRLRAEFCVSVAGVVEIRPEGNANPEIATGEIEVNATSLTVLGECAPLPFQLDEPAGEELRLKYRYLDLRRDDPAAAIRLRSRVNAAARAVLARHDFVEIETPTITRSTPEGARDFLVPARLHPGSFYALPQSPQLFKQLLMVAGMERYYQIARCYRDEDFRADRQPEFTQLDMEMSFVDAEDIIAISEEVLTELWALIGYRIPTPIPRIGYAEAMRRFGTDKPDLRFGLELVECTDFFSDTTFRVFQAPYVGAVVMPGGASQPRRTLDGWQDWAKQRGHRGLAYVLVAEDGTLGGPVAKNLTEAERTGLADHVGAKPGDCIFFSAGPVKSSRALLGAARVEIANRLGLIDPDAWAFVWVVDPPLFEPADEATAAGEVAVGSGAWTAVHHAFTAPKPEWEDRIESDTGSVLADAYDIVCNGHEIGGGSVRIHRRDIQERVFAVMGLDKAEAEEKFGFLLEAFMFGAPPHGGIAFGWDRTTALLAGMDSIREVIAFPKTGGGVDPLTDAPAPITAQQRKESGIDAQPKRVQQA
The assay is described as follows: Assay for Asp RNA synthetase-1 from Mycobacterium tuberculosis. It counts as functional. Also on record: scale not given: direction of the effect not stated beside the values. The following applies: 30 µM.

For assay [2], the target named is Shiga toxin 2 (Escherichia coli O157:H7) (UniProt P09385+P09386). In words: E. coli 0.157:H7 Shiga Toxin SOP - stx2 screening assay. Format: functional. Further details: scale not given: direction of the effect not stated beside the values. Conditions: 30 µM.

As to `c1csc(-c2nc(CN3CCOC(Cn4cncn4)C3)cs2)c1` (centres undefined), the Percent Effect was -6.66% in assay [1] and 31.4% in assay [2].

On to `c1cnnc(N2CCCC2CNCc2nc3ccccc3o2)c1` (centres undefined), for which the Percent Effect in assay [1] is 7.18%; in assay [2], -25.7%.

On to `CC(C)n1cc(C(=O)N2Cc3ccccc3OC3(CCOCC3)C2)cn1`, for which the figures for the Percent Effect in assay [1] and in assay [2] were -1.29% and -21.7%, respectively.

As for `Cc1cnn(CC2CCCN2Cc2nc3ccccc3nc2C)c1` (centres undefined), the Percent Effect in assay [1] was -1.82%; in assay [2], -1.37%.

As for `Cc1ccc(CN(C)CC(=O)NC2(C)CCS(=O)(=O)C2)cc1` (centres undefined), the Percent Effect in assay [1] was 1.84%; in assay [2], -25.3%.

As for `CN(Cc1cn2c(n1)CN(c1ncc(F)cn1)CC2)Cc1ccco1`, the Percent Effect is 2.34% in assay [1] and -8.28% in assay [2].

With `O=C(c1cc2c(s1)CCC2)N1CCCCC1Cn1cccn1` (centres undefined), the Percent Effect in assay [1] came to 1.25%; in assay [2] it was 11.1%.

As to `C=Cn1ncc(CN2C[C@@H]3CCCN3C[C@@H]2Cc2ccccc2)c1C`, the Percent Effect in assay [1] was -6.18%; in assay [2] it was 2.92%.

For `CC(C)CN1Cc2c(C(=O)N(C)C)ncn2-c2ccccc2S1(=O)=O`, the figures for the Percent Effect in assay [1] and in assay [2] were -2.86% and 4.89%, respectively.

With `CCC1CCCCN1C(=O)c1ccc2[nH]nnc2c1` (centres undefined), the Percent Effect in assay [1] is 6.94%; in assay [2] it was -3.51%.

As to `OCCOc1nc(-c2ccccc2Cl)no1`, the Percent Effect in assay [1] was -8.6%; in assay [2], -16.2%.

Take `Cc1noc(C(C)N2CCN(CCCN3CCCC3=O)CC2)n1` (centres undefined): the Percent Effect in assay [1] was 0.409%; in assay [2], 4.39%.

In the case of `Cn1ccc2ccc(C(=O)N3CCN(C(=O)N4CCOCC4)CC3)cc21`, the Percent Effect in assay [1] was -0.0331%; in assay [2], 7.14%.

For the molecule `CC(O)CN1CCC(CNCc2c[nH]nc2C(C)(C)C)CC1` (centres undefined), the Percent Effect in assay [1] came out at 0.384%; in assay [2] it was 14.9%.

Consider `Cc1cc(C)nc(NC(=O)C(C)Oc2ccc3c(c2)OCO3)n1` (centres undefined), for which the Percent Effect in assay [1] was 12.6%; in assay [2], -50%.

For `CC1CN(C)CCN1C(=O)c1ccn(-c2cccc(Cl)c2)n1` (centres undefined), the Percent Effect is -2.06% in assay [1] and -4.97% in assay [2].

With `O=C1NC(c2ccccc2)=N[C@@]12CC[C@@H]1CN(Cc3ccco3)C[C@@H]12`, the Percent Effect is 3.61% in assay [1] and -16.5% in assay [2].

As for `CCc1nc(CN(C)C2CCN(Cc3cnc(C)cn3)C2)no1` (centres undefined), the results for the Percent Effect in assay [1] and in assay [2] were 1.14% and -48.2%, respectively.

For `c1csc(-c2nc(CNC3CCc4ncnn4C3)cs2)c1` (centres undefined), the Percent Effect is -3.43% in assay [1] and -12.9% in assay [2].

In the case of `O=C(O)c1nnn(-c2ccc(OC(F)(F)F)cc2)c1-c1ccncc1`, the Percent Effect was 4.91% in assay [1] and -8.85% in assay [2].

As to `Cn1cc(-c2csc(N3CCOCC3)n2)cn1`, the values for the Percent Effect in assay [1] and in assay [2] were 2.54% and -13%, respectively.

In the case of `O=C(CSc1ncccn1)N1C[C@H]2CC[C@@H]1CN(Cc1ccncc1)C2`, the Percent Effect in assay [1] is 3.45%; in assay [2] it was -26.2%.

For `Cc1cnn(CC2CN(c3cnc4ccccc4n3)CCO2)c1` (centres undefined), the values for the Percent Effect in assay [1] and in assay [2] were -11.1% and -0.837%, respectively.

As for `Cc1nc2ccnn2c(C)c1CCC(=O)N1CCN(C2CC2)CC1`, the Percent Effect was determined as 3.26% in assay [1] and 33% in assay [2].

For `O=C(N1CCCO1)[C@@]12CCO[C@@H]1CCN(C1CCCCC1)C2`, the Percent Effect was -5.76% in assay [1] and -31.5% in assay [2].

Regarding `CC(=O)N1CCC(Oc2ccc(Cl)cn2)CC1`, the Percent Effect was -6.73% in assay [1] and -4.66% in assay [2].

As to `COC(=O)CCC(=O)N1CCc2[nH]nc(-c3ccc(F)c(F)c3)c2C1`, the Percent Effect is 5.15% in assay [1] and -11.9% in assay [2].

In the case of `CC(O)CN1CCN(C(=O)c2ccc(Cn3cccn3)cc2)CC1` (centres undefined), the Percent Effect in assay [1] is 5.51%; in assay [2], 14.6%.

`Cc1nc(C)n(CC2CCCN(CC(=O)Nc3c(C)n[nH]c3C)C2)n1` (centres undefined): the Percent Effect in assay [1] was -1.34%; in assay [2] it was 32.2%.

In the case of `O=C(NCCN1CCOCC1)c1ccc(-n2ccc3ccccc32)s1`, the Percent Effect in assay [1] is 3.45%; in assay [2], -47.9%.

In the case of `O=C(c1cccc(Cl)c1)N1CC[C@H]2[C@H]1CCN2CC1CCOCC1`, the Percent Effect in assay [1] is -4.93%; in assay [2], -25.2%.

For the molecule `O=C(Nc1ccc(F)cc1F)Nc1c[nH]c(=O)[nH]c1=O`, the Percent Effect in assay [1] is 1.82%; in assay [2], -4.74%.

Consider `CC(C)n1cc(CN2CCCN(C(=O)c3nccnc3N)CC2)cn1`, for which the Percent Effect was 6.6% in assay [1] and -11.2% in assay [2].

In the case of `CCOc1ccnc(N2CCN(C(=O)c3cc(Cl)c[nH]3)CC2)n1`, the Percent Effect was -2.48% in assay [1] and 18.5% in assay [2].

Turning to `Cn1cc(C(=O)Nc2ccc3c(c2)CN(C(=O)c2ccco2)CC3)nn1`, the results for the Percent Effect in assay [1] and in assay [2] were 5.79% and -88.9%, respectively.

On to `Cc1nc(COc2ccc(CNCC3CN(C)CCO3)cc2)cs1` (centres undefined), for which the Percent Effect is 5.51% in assay [1] and -13.8% in assay [2].

For the molecule `Cn1cc(CCNC(=O)CCc2ccc3c(c2)OCO3)cn1`, the Percent Effect in assay [1] stood at 1.25%; in assay [2], 21.4%.

Values taken from ChEMBL document CHEMBL3988442, “University of Dundee, Small-Polar-MMV Screening Library” (2021).
